From PubChem BioAssay (Tox21)
Results filed as inconclusive are left out. A call without a number means that no potency is given here. A number with no mark means an inactive call. The source made the active and inactive calls. The call rests on the fitted dose curve; in most records, active means well fitted cell-killing curve with a large enough effect in the repeat runs; inconclusive means weak or mixed curves, or effect the other way; inactive means flat fitted curve, though single readings scatter.
Potency means the concentration at half of the fitted maximal effect.

Test: qHTS RealTime-Glo MT Cell Viability Assay in HEK293 cells - 0 hour (AID 1224880); further: nearly all actives have a fitted effect of over 45% in size; on activity change, negative = cytotoxicity: top concentration of the series differs between compounds
Conditions: RealTime-Glo luminescence; series mostly up to 76.8 µM
Source text: U.S. Tox21 Program National Center for Advancing Translational Sciences [NCATS] NIH Chemical Genomics Center [NCGC] U.S. Environmental Protection Agency [EPA] National Institutes of Environmental Health Sciences [NIEHS] National Toxicology Program [NTP] U.S. Food and Drug Administration [FDA] Tox21 Assay Overview: Measure of cell viability is critical in the cell-base assay. Analysis of cell viability is necessary for the characterization of cell responses to cytotoxic drugs and environmental stress. A RealTime-Glo MT Cell Viability Assay to monitor cell viability in real time of continues cell culture during 40 hours of compound treatment was used to screen Tox21 10K library compounds in Hek293 cells. The RealTime-Glo MT Cell Viability Assay is a nonlytic, homogeneous, bioluminescent method to measure cell viability in real time using a simple, plate-based method. The assay involves adding NanoLuc luciferase and a cell-permeant prosubstrate to cells in culture. Viable cells reduce the proprietary prosubstrate to generate a substrate for NanoLuc luciferase. This substrate diffuses from cells into the surrounding culture medium, where it is rapidly used by the NanoLuc Enzyme to produce a luminescent signal. The signal correlates with the number of viable cells, making the assay well suited for cytotoxicity studies.
Tox21 Assay Protocol Summary: The mixture of Hek293 cell suspension and reagents were dispensed at 600cells/6 ul/well in 1536-well tissue culture treated black solid bottom plates using a Multidrop dispenser. After the assay plates were incubated at a 37 C/5% CO2 incubator for 5 hours, 23 nL of compounds dissolved in DMSO, positive and negative controls was transferred to the assay plate by a pintool work station. The plates were incubated at 37 C for 40 hours. The luminescence intensity were measured at 0h, 8h, 16h, 24h, 32h and 40h time points using ViewLux plate reader during compound treatment.
For `CO[C@@H]1[C@H](OC(=O)/C=C/C=C/C=C/C=C/C(=O)O)CC[C@]2(CO2)[C@H]1[C@@]1(C)O[C@@H]1CC=C(C)C`, the Potency was “inactive”. In the case of `N=c1ccn2c(n1)O[C@H]1[C@H](O)[C@@H](CO)O[C@H]12`, the Potency is reported as “inactive”. In the case of `CCCCCCCCCCCCN1CCCCCC1=O`, the Potency is reported as “inactive”. In the case of `CCOC(=O)COC(=O)c1cc(Oc2ccc(C(F)(F)F)cc2Cl)ccc1[N+](=O)[O-]`, the Potency is reported as “inactive”. With `CCCCC(=O)OCC(=O)[C@H]1[C@H](C)C[C@H]2[C@@H]3C[C@H](F)C4=CC(=O)C=C[C@]4(C)[C@@]3(F)[C@@H](O)C[C@@]21C` the Potency was 4.77 µM (active). In the case of `COc1cccc(N(C)C(=S)Oc2ccc3c(c2)CCCC3)n1`, the Potency is reported as “inactive”. In the case of `COc1cc(Cl)ccc1Oc1ccc(Cl)cc1Cl`, the Potency is reported as “inactive”. In the case of `NCc1ccccc1Sc1ccccc1CO`, the Potency is reported as “inactive”. For `COc1cc2nc(N3CCN(C(=O)C4COc5ccccc5O4)CC3)nc(N)c2cc1OC` (stereo not given), the Potency was 19 µM (active). For `CCN(CC)CCNc1ccc(CNC=O)c2sc3ccc(OC)cc3c(=O)c12`, the Potency was “inactive”. For `Nc1cc(C(=O)O)c(O)c(S(=O)(=O)O)c1`, the Potency was “inactive”. With `C#C[C@]1(O)CC[C@H]2[C@@H]3CCc4cc(OC5CCCC5)ccc4[C@H]3CC[C@@]21C` the Potency was “inactive”. With `Nc1ncn([C@H]2C[C@H](O)[C@@H](CO)O2)c(=O)n1` the Potency was “inactive”. For `Cc1c(N)cccc1[N+](=O)[O-]`, the Potency was “inactive”. For `Cc1cccc(C)c1NC(=O)CN(CC(=O)O)CC(=O)O`, the Potency was “inactive”. For `O=C(O)c1ccc(S(=O)(=O)O)cc1C(=O)O`, the Potency was “inactive”. For `Cn1c(=O)cc(Oc2ccc(F)cc2F)c2cnc(NCC(C)(C)O)nc21`, the Potency was “inactive”. With `COc1cc2nc(N(C)CCCNC(=O)C3CCCO3)nc(N)c2cc1OC` (stereo not given) the Potency was “inactive”. In the case of `COc1cc2nc(Cl)nc(N)c2cc1OC`, the Potency is reported as “inactive”. In the case of `c1cc(CCCc2ccncc2)ccn1`, the Potency is reported as “inactive”. In the case of `CC1=CC[C@H](C(C)C)C=C1`, the Potency is reported as “inactive”. With `O=S(=O)(Oc1ccc(Cl)cc1)c1ccccc1` the Potency was “inactive”. In the case of `Cc1cc(N)c2cc(NC(=O)Nc3ccc4nc(C)cc(N)c4c3)ccc2n1`, the Potency is reported as “inactive”. For `CCOC(=O)NCCOc1ccc(Oc2ccccc2)cc1`, the Potency was “inactive”. In the case of `C=C(C)C(=O)OCCO`, the Potency is reported as “inactive”. With `Nc1ccccc1S(=O)(=O)c1ccccc1` the Potency was “inactive”. For `O=C(O)CNCC(=O)O`, the activity change, negative = cytotoxicity was -1.51% [at 6.97 µM]. With `S=C([S-])NCCNC(=S)[S-].[Mn+2]` the Potency was “inactive”. In the case of `O=C1CCC(=O)O1`, the Potency is reported as “inactive”. For `O=C(CS)Nc1ccccc1`, the Potency was “inactive”. With `CC(C)OC(=O)C(C)N(C(=O)c1ccccc1)c1ccc(F)c(Cl)c1` (stereo not given) the Potency was “inactive”. For `O=C(OCCc1ccccc1)c1ccccc1`, the Potency was “inactive”. For `C=CC1CC2C=CC1C2` (stereo not given), the Potency was “inactive”. In the case of `O[C@@H](COc1cccc2ncccc12)CN1CCN(C2c3ccccc3[C@@H]3[C@H](c4ccccc42)C3(F)F)CC1` (stereo not given in full), the Potency is reported as “inactive”. For `CCOC(=O)c1cccnc1`, the Potency was “inactive”. In the case of `CC(C)(C)Cl`, the Potency is reported as “inactive”. In the case of `CC(C)(O)c1ccc(CNC(=O)c2cccnc2Oc2ccc(F)cc2)cc1`, the Potency is reported as “inactive”. In the case of `CCCCCCCCCCCc1ccccc1`, the Potency is reported as “inactive”. With `O=C(O)CC(=O)C(=O)O` the Potency was “inactive”. In the case of `Cc1[nH]c(C)c(Cl)c(=O)c1Cl`, the activity change, negative = cytotoxicity is reported as 7.46% [at 15.8 µM].
